Experiment in all cases: NCI-60 one-dose screen, 48 h (100 = growth as untreated, 0 = no growth, -100 = all killed)
Assay [1] deals with MALME-3M melanoma. The conditions noted are these: 10 µM unless noted.
Assay [2] has as its system RXF 393 renal. The conditions noted are these: 10 µM unless noted.
Assay [3] concerns SF-295 CNS. The conditions noted are these: 10 µM unless noted.
Assay [4] concerns UACC-257 melanoma. The conditions noted are these: 10 µM unless noted.
Assay [5] has as its system HCT-15 colon. The conditions noted are these: 10 µM.
Assay [6] relates to UACC-62 melanoma. The conditions noted are these: 10 µM unless noted.
Assay [7] has as its system LOX IMVI melanoma. The conditions noted are these: 10 µM unless noted.
Assay [8] deals with SK-MEL-2 melanoma. The conditions noted are these: 10 µM unless noted.
In assay [9] the test system is TK-10 renal. The conditions noted are these: 10 µM unless noted.
The test system of assay [10] is ACHN renal. The conditions noted are these: 10 µM unless noted.
The test system of assay [11] is A498 renal. The conditions noted are these: 10 µM unless noted.
Assay [12] deals with HL-60(TB) leukemia. The conditions noted are these: 10 µM unless noted.
For assay [13], the system named is MOLT-4 leukemia. The conditions noted are these: 10 µM.
Assay [14] has as its system OVCAR-8 ovarian. The conditions noted are these: 10 µM unless noted.
For assay [15], the system named is OVCAR-4 ovarian. The conditions noted are these: 10 µM unless noted.
Assay [16] concerns NCI/ADR-RES ovarian. The conditions noted are these: 10 µM unless noted.
The test system of assay [17] is T-47D breast. The conditions noted are these: 10 µM unless noted.
In assay [18] the test system is BT-549 breast. The conditions noted are these: 10 µM.
Assay [19] concerns HCC-2998 colon. The conditions noted are these: 10 µM unless noted.
Assay [20] concerns K-562 leukemia. The conditions noted are these: 10 µM unless noted.

The panel holds about 83,000 compounds, 20% with a hit somewhere; the sample as a whole holds those more often.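 Plates (96-well) were seeded with cells, treated with compound at one concentration, and incubated for 48 hours before percent growth was determined.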 Unmarked numbers belong to inactive results. The source made the active and inactive calls. The calls were made as follows: active = growth percent below 10; inactive = the rest.

`CC1COC(=O)C1` (stereo unspecified): the growth in [1] is 98.2%; in assay [2], 103%; in [3], 99.8%; in assay [4], 104%; in [5], 105%; in assay [6], 106%. Also, the growth in assay [7] was 100%; in [8] it was 99.3%; in assay [9], 100%; in [10], 108%; in assay [11], 89.2%; in [12], 105%. The growth in assay [13] is 102%; in assay [14] it was 104%; in assay [15], 109%; in [16], 106%; in assay [17], 95.5%; in assay [18], 102%. Further, the growth in [19] is 98.6%.
In the case of `CC1(C)N=C(N)N=C(N)N1c1ccc(CCC(=O)Nc2cccc(S(=O)(=O)F)c2)cc1`, the growth in assay [20] is 26.2%; in assay [1] it was -7.62% (active); in assay [2], 64.7%; in [3] it was 89.6%; in [4], 73.3%; in assay [5] it was 81.9%. The growth is 45.3% in assay [6]; 23.5% in assay [7]; 102% in assay [8]; 98.9% in [9]; 99.3% in assay [10]; 47.6% in assay [12]. Moreover, the growth in assay [13] is 82.7%; in assay [14] it was 85.8%; in [17], 98.4%; in assay [18] it was 84.9%; in assay [19], 67.5%.
With `S=P(NC1CCCCC1)(N1CC1)N1CC1`, the growth in assay [20] is 61.4%; in [1], 106%; in [2], 102%; in assay [3], 110%; in assay [4] it was 116%; in assay [5], 108%. Besides, the growth is 91.4% in assay [6]; 96.5% in [7]; 114% in assay [8]; 116% in [9]; 103% in assay [10]; 96.2% in assay [11]. In addition, the growth in assay [12] was 91.3%; in assay [13], 99.1%; in [14], 104%; in assay [15] it was 100%; in [16] it was 111%; in [17], 106%. The growth in assay [18] was 120%; in assay [19], 131%.

Source of the values: PubChem BioAssay (NCI).
